# Results: paper PMC7862700, “An all-to-all approach to the identification of sequence-specific readers for epigenetic DNA modifications on cytosine”
# Key:
# Experiment in all cases: DAPPL (digital affinity profiling via proximity ligation, sequencing); 10 mM Tris-HCl pH 7.5, 50 mM NaCl, 1 mM DTT, 4% glycerol, room temperature, 30 min; GST-TFs on glutathione beads, 16-mer random dsDNA library, 0.1% formaldehyde crosslink after washing; high values mean tight binding
# FLI1 = target: T1, FLI1 (Homo sapiens, UniProt Q01543 1-452); details: protein: recombinant; tags: N-terminal GST; dsDNA, one strand shown
# T1 sequence: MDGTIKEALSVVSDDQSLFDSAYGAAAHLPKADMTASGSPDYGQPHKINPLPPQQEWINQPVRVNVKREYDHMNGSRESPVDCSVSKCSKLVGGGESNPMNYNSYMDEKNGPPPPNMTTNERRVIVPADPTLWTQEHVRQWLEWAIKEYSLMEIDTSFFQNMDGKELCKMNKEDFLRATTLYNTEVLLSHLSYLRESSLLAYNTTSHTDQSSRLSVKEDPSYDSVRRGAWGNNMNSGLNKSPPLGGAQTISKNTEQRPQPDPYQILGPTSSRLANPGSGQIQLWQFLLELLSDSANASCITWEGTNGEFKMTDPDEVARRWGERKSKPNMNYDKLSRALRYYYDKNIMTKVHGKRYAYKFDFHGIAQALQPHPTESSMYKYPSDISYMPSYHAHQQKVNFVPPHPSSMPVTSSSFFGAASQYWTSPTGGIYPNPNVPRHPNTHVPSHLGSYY
# Procedure, shortened: (§1)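 Beads coated with glutathione captured GST-fused human transcription factors that had been expressed in yeast, and the factors were then given DNA barcodes and pooled with a tag-only sample. The pools were incubated with 200 nmole of a random double-stranded 16-mer DNA library in Tris/NaCl/DTT/glycerol buffer for 30 min at room temperature, washed, crosslinked with 0.1% formaldehyde and proximity-ligated with BsaI/T4 ligase at 37 °C for 1 h. PCR amplification and Illumina NextSeq500 sequencing came last. Binding signal is each hexamer's read frequency for a factor divided by its frequency for the tag-only sample.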
# ELK1 = target: T2, ELK1 (Homo sapiens, UniProt P19419 1-428); details: protein: recombinant; tags: N-terminal GST; dsDNA, one strand shown
# T2 sequence: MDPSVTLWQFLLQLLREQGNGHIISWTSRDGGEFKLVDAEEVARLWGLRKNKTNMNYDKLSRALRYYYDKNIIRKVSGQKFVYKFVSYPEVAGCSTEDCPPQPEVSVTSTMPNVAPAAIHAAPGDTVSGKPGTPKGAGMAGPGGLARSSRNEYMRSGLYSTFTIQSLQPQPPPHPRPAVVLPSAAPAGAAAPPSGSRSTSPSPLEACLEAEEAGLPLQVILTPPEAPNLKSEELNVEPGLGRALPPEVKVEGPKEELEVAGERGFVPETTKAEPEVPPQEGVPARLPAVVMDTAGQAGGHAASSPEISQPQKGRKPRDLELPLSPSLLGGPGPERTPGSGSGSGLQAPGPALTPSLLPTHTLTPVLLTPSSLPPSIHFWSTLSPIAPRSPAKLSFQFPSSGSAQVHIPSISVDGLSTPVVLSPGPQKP
# Procedure, shortened: as §1
# GABPA = target: T3, GABPA (Homo sapiens, UniProt Q06546 1-454); details: protein: recombinant; tags: N-terminal GST; dsDNA, one strand shown
# T3 sequence: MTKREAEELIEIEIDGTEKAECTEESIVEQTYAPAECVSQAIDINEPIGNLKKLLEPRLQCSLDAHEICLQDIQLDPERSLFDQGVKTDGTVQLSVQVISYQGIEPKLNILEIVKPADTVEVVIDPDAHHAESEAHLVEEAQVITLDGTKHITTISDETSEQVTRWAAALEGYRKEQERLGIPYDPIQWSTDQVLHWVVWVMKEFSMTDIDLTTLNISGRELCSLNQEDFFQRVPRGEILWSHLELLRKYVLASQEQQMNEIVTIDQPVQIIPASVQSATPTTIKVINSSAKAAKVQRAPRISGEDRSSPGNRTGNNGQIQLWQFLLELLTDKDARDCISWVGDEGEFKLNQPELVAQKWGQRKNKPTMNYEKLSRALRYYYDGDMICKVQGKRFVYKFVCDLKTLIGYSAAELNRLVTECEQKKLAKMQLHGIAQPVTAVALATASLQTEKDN
# Procedure, shortened: as §1
# ERG = target: T4, ERG (Homo sapiens, UniProt P11308 1-479); details: protein: recombinant; tags: N-terminal GST; dsDNA, one strand shown
# T4 sequence: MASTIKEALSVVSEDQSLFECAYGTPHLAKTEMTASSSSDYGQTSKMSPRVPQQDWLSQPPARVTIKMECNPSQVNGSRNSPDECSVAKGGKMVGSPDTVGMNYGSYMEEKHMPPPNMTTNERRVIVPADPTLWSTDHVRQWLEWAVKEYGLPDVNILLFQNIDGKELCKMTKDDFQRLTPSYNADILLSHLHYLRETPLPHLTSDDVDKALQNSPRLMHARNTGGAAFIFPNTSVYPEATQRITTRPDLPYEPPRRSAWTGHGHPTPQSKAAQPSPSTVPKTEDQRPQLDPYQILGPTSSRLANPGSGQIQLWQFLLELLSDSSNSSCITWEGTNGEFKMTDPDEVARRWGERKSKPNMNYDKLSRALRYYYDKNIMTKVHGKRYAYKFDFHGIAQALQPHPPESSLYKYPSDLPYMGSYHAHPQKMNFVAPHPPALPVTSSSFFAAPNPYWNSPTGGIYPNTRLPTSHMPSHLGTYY
# Procedure, shortened: as §1
# ELF1 = ELF1 (Homo sapiens, UniProt P32519 1-619); details: protein: recombinant; tags: N-terminal GST; dsDNA, one strand shown
# Procedure, shortened: as §1
# EHF = target: T5, EHF (Homo sapiens, UniProt Q9NZC4 1-300); details: protein: recombinant; tags: N-terminal GST; dsDNA, one strand shown
# T5 sequence: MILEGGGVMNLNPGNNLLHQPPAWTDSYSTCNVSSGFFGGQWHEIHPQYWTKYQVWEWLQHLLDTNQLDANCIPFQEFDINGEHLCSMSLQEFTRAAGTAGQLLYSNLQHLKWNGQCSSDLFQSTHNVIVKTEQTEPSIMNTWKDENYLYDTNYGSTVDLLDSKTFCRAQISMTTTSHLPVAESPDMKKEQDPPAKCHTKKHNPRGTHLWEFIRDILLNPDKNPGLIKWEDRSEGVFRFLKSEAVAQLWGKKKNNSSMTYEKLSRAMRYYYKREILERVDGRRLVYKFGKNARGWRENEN
# Procedure, shortened: as §1
# SPI1 = SPI1 (Homo sapiens, UniProt P17947 1-270); details: protein: recombinant; tags: N-terminal GST; dsDNA, one strand shown
# Procedure, shortened: as §1
# SPIB = SPIB (Homo sapiens, UniProt Q01892 1-262); details: protein: recombinant; tags: N-terminal GST; dsDNA, one strand shown
# Procedure, shortened: as §1
# ELK3 = target: T6, ELK3 (Homo sapiens, UniProt P41970 1-407); details: protein: recombinant; tags: N-terminal GST; dsDNA, one strand shown
# T6 sequence: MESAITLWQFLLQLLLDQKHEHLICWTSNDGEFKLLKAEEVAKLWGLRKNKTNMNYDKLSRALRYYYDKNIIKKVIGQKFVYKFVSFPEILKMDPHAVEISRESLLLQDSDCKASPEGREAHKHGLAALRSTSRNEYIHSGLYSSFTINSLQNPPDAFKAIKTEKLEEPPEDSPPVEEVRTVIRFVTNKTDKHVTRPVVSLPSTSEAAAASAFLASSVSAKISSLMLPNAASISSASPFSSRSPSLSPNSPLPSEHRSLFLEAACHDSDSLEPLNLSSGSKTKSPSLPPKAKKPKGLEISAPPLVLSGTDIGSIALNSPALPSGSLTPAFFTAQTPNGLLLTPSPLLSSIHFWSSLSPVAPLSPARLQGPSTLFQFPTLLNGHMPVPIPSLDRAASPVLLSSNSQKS
# Procedure, shortened: as §1
# FEV = target: T7, FEV (Homo sapiens, UniProt Q99581 1-238); details: protein: recombinant; tags: N-terminal GST; dsDNA, one strand shown
# T7 sequence: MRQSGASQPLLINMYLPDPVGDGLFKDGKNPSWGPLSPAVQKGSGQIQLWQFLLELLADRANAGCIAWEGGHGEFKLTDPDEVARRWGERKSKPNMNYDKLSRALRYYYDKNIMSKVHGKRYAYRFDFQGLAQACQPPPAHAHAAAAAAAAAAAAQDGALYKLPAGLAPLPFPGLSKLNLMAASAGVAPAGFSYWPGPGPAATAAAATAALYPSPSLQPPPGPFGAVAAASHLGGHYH
# Procedure, shortened: as §1
# ETV5 = ETV5 (Homo sapiens, UniProt P41161 1-510); details: protein: recombinant; tags: N-terminal GST; dsDNA, one strand shown
# Procedure, shortened: as §1
# HSF1 = HSF1 (Homo sapiens, UniProt Q00613 1-529); details: protein: recombinant; tags: N-terminal GST; chain copies: 3; dsDNA, one strand shown
# Procedure, shortened: as §1
# SPIC = target: T8, SPIC (Homo sapiens, UniProt Q8N5J4 1-248); details: protein: recombinant; tags: N-terminal GST; dsDNA, one strand shown
# T8 sequence: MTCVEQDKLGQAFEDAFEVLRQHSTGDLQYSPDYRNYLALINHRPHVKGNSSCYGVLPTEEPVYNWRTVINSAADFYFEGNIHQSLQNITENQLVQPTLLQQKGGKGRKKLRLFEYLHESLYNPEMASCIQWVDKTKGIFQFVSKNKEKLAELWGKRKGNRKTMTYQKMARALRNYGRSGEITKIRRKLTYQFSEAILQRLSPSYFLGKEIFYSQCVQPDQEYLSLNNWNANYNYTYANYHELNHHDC
# Procedure, shortened: as §1
# ELF4 = ELF4 (Homo sapiens, UniProt Q99607 1-663); details: protein: recombinant; tags: N-terminal GST; dsDNA, one strand shown
# Procedure, shortened: as §1
# ELK4 = target: T9, ELK4 (Homo sapiens, UniProt P28324-2 1-405); details: protein: recombinant; tags: N-terminal GST; dsDNA, one strand shown
# T9 sequence: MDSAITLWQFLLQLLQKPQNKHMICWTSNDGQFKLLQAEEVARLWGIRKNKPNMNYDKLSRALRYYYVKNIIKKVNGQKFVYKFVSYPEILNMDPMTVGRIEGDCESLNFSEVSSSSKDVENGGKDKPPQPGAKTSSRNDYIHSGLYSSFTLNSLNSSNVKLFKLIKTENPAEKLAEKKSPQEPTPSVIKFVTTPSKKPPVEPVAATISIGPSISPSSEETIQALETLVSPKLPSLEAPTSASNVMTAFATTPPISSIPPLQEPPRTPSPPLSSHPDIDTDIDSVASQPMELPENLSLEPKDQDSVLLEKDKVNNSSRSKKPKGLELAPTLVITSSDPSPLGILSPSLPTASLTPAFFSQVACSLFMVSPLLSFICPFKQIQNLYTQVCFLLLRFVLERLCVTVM
# Procedure, shortened: as §1
# ETV2 = target: T10, ETV2 (Homo sapiens, UniProt O00321 1-342); details: protein: recombinant; tags: N-terminal GST; dsDNA, one strand shown
# T10 sequence: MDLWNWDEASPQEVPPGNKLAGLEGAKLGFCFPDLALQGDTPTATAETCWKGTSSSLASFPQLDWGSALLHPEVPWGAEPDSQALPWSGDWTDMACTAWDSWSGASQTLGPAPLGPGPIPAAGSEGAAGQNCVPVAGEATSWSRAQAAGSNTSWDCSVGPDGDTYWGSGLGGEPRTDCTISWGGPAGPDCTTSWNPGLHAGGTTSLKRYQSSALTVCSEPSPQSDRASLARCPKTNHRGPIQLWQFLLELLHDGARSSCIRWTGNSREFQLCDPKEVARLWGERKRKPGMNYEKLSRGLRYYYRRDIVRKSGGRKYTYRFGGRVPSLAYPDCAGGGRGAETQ
# Procedure, shortened: as §1
# ELF3 = target: T11, ELF3 (Homo sapiens, UniProt P78545 1-371); details: protein: recombinant; tags: N-terminal GST; dsDNA, one strand shown
# T11 sequence: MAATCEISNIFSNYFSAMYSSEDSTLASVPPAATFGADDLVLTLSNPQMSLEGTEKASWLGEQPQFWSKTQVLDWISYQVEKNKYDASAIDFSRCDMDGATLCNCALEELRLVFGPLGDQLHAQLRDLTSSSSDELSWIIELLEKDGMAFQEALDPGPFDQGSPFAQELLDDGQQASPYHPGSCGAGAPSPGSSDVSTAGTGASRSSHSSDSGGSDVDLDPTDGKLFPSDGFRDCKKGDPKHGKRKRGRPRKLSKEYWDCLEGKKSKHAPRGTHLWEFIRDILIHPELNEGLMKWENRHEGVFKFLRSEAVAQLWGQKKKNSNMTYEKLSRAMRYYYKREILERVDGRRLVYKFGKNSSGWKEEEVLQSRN
# Procedure, shortened: as §1
# CRX = CRX (Homo sapiens, UniProt O43186 1-299); details: protein: recombinant; tags: N-terminal GST; dsDNA, one strand shown
# Procedure, shortened: as §1
# ETV1 = ETV1 (Homo sapiens, UniProt P50549 1-477); details: protein: recombinant; tags: N-terminal GST; dsDNA, one strand shown
# Procedure, shortened: as §1
# Sequence of SPIB (Q01892 whole entry): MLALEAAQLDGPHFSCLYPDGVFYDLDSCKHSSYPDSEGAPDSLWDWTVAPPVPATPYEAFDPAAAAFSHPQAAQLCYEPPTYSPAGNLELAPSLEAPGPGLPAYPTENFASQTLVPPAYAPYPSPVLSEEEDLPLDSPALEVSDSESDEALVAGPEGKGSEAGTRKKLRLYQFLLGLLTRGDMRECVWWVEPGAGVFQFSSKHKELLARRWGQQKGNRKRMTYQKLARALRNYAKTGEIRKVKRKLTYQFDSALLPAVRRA
# Sequence of ELF4 (Q99607 whole entry): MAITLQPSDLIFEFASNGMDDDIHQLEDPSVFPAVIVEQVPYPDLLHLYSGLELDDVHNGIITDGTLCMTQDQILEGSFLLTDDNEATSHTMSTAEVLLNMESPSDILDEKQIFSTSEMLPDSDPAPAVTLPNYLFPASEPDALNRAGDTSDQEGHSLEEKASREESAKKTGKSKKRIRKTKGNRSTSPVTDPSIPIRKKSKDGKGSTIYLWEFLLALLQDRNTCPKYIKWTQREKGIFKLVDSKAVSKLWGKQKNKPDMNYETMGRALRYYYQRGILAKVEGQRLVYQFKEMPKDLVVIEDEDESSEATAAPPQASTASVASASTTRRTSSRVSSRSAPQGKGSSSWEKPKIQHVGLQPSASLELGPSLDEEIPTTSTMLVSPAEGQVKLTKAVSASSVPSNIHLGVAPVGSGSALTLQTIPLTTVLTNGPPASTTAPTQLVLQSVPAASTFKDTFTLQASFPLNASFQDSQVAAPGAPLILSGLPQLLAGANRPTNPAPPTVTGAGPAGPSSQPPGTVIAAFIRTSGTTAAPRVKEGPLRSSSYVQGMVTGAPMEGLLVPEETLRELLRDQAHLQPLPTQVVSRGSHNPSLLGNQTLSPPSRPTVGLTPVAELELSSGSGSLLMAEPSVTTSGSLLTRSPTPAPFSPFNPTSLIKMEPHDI
# Sequence of ETV5 (P41161 whole entry): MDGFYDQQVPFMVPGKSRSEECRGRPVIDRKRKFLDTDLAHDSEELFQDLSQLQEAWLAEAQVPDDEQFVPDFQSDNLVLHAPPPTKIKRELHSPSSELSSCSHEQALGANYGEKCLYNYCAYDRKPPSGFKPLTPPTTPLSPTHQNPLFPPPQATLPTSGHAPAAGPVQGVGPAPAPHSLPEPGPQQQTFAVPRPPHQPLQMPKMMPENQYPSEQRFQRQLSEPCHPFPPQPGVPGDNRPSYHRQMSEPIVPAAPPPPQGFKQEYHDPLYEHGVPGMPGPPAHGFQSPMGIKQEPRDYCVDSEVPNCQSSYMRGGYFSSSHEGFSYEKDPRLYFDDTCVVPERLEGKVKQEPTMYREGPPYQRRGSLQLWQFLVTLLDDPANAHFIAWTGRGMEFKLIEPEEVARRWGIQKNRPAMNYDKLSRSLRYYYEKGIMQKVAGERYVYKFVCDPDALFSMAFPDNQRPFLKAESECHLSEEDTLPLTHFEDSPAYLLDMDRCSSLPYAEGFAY
# Sequence of CRX (O43186 whole entry): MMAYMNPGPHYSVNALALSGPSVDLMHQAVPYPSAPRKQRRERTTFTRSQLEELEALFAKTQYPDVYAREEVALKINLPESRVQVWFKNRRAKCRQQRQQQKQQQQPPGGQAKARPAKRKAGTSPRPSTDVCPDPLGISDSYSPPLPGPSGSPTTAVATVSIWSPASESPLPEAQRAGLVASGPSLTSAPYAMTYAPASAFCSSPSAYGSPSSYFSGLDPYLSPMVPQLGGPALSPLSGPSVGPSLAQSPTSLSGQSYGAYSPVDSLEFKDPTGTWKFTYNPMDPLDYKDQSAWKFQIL
# Sequence of ETV1 (P50549 whole entry): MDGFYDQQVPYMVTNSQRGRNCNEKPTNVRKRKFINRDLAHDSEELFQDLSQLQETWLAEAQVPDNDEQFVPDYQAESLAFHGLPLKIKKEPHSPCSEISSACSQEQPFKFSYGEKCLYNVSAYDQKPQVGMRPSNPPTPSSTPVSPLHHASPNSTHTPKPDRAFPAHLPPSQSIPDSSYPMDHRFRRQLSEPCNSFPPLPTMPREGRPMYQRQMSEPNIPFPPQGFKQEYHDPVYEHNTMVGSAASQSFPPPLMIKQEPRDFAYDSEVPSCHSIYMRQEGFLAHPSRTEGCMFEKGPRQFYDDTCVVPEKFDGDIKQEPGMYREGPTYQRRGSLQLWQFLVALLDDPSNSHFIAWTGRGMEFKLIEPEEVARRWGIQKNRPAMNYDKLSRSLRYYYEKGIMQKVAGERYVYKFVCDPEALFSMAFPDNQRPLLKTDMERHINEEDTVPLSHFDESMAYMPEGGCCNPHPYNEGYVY
# Sequence of HSF1 (Q00613 whole entry): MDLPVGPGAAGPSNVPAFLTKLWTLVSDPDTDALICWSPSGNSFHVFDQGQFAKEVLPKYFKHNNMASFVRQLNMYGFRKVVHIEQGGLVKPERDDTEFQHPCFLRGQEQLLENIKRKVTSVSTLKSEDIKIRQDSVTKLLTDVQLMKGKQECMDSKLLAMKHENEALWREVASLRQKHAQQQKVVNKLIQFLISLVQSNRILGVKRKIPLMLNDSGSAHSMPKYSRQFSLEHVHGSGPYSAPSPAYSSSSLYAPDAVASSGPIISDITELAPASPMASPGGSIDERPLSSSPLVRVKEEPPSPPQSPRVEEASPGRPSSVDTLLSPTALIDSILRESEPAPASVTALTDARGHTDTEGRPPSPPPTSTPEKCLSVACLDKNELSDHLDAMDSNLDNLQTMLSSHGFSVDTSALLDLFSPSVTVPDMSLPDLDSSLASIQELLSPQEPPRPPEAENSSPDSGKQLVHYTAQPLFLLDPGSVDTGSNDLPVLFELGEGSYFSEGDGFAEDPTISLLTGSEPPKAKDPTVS
# Sequence of ELF1 (P32519 whole entry): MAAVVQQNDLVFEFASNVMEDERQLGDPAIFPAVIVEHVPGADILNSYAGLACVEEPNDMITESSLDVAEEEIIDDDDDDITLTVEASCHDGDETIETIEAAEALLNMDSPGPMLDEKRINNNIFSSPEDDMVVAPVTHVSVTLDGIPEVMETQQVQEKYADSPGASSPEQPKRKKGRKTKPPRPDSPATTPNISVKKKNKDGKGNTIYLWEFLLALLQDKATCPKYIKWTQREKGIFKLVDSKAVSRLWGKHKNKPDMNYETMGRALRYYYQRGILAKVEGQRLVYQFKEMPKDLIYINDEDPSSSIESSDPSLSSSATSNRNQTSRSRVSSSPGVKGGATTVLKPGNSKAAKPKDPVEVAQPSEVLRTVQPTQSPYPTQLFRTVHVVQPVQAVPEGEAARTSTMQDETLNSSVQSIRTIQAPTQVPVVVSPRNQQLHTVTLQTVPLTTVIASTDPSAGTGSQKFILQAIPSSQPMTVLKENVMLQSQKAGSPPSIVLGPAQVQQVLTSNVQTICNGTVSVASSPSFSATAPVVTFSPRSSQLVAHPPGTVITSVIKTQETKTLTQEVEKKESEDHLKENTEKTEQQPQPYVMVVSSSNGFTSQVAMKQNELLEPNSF
sequence,measurement,setting,value
CTTCTT,binding signal,FLI1,"1.44 fold enrichment (6-mer frequency, TF over GST control)"
same,binding signal,ELK1,"1.58 fold enrichment (6-mer frequency, TF over GST control)"
same,binding signal,GABPA,"1.5 fold enrichment (6-mer frequency, TF over GST control)"
same,binding signal,ERG,"1.63 fold enrichment (6-mer frequency, TF over GST control)"
same,binding signal,ELF1,"1.65 fold enrichment (6-mer frequency, TF over GST control)"
same,binding signal,EHF,"1.53 fold enrichment (6-mer frequency, TF over GST control)"
same,binding signal,SPI1,"1.61 fold enrichment (6-mer frequency, TF over GST control)"
same,binding signal,SPIB,"1.44 fold enrichment (6-mer frequency, TF over GST control)"
same,binding signal,ELK3,"1.61 fold enrichment (6-mer frequency, TF over GST control)"
same,binding signal,FEV,"1.48 fold enrichment (6-mer frequency, TF over GST control)"
same,binding signal,ETV5,"1.59 fold enrichment (6-mer frequency, TF over GST control)"
same,binding signal,HSF1,"1.84 fold enrichment (6-mer frequency, TF over GST control)"
same,binding signal,SPIC,"1.61 fold enrichment (6-mer frequency, TF over GST control)"
same,binding signal,ELF4,"1.6 fold enrichment (6-mer frequency, TF over GST control)"
same,binding signal,ELK4,"1.58 fold enrichment (6-mer frequency, TF over GST control)"
same,binding signal,ETV2,"1.53 fold enrichment (6-mer frequency, TF over GST control)"
same,binding signal,ELF3,"1.45 fold enrichment (6-mer frequency, TF over GST control)"
same,binding signal,CRX,"1.89 fold enrichment (6-mer frequency, TF over GST control)"
same,binding signal,ETV1,"1.48 fold enrichment (6-mer frequency, TF over GST control)"
